Screening results as filed in PubChem BioAssay.
ATXN viability: Viability Counterscreen for Primary qHTS for Inhibitors of ATXN expression. S2 cells (HEK-293 line with an ATXN2-luciferase reporter) viability, CellTiter-Fluor protease fluorescence, 24 h. Potency, µM (top dose mostly 56.7 µM), hits mostly cytotoxic. 0.49% of 400,000 active. AID 651635, 2014; note: potency is the fitted concentration of half-maximal effect; nearly all actives have a fitted effect of over 40% in size
IL-1B inflam inh: qHTS for Inhibitors of Inflammasome Signaling: IL-1-beta AlphaLISA Primary Screen. activity change, % at 57.5 µM. THP-1 LPS/ATP IL-1B secretion, AlphaLISA, 16 h; stronger effect = lower value. 4.7% of 360,000 active; in the data active = activity change below about -50%; inconclusive = mostly about -30% to -49%; note: % is set by controls: 0 for no effect and ±100 for the full control effect
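Secreted IL-1B measured by AlphaLISA bead assay after 16 h compound exposure of THP-1 cells; compounds (final up to 57.5 uM) added 1 h before LPS (250 ng/mL) and ATP (1.25 mM) stimulation; lower signal means less secretion.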
ATXN2 expr inh: Primary qHTS for Inhibitors of ATXN expression | HEK-293 ATXN2-luciferase reporter, luminescence, 24 h | Potency, µM (highest dose often 57 µM), without a hit: at the highest dose activity change, negative = inhibition, most hits filed as inhibitors | 0.72% of 360,000 active; note: potency is the fitted concentration of half-maximal effect; % is set by controls: 0 for no effect and ±100 for the full control effect; nearly all actives have a fitted effect of over 55% in size
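qHTS (up to 57 uM final) was run with 24 h compound exposure of reporter cells at 37 °C. Each well was multiplexed: SteadyGlo luminescence measured ATXN2-luciferase expression after a fluorogenic Gly-Phe-AFC viability readout (25 uM final).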
HepG2 viability: qHTS for Inhibitors of TGF-b: Cytotox Counterscreen; HepG2 CAGA-GFP viability, ATP luminescence, 18 h; Potency, µM (titrated, usually from 46.1 µM), without a hit: top-dose activity change, negative = cytotoxicity, hits mostly cytotoxic; 0.76% of 410,000 active; AID 588856, 2011; note: potency is the fitted concentration of half-maximal effect
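CellTiter-Glo luminescence gave cytotoxicity after 18 hours at 37 degrees C. The cells were HepG2 CAGA-GFP in 1% FBS DMEM, stimulated with 500 pg/mL TGF-beta after compound addition. %Activity was normalised to no-cell wells (complete cell-killing) and DMSO (no toxicity), and curves were fitted and classified.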
TGFb inhibitor: qHTS for Inhibitors of TGF-b. HepG2 CAGA-GFP TGF-b/SMAD3 reporter, GFP fluorescence, 18 h; TGF-beta stimulated, 500 pg/mL final. Potency, µM (doses to about 46.1 µM), for inactives: at the top dose activity, negative = inhibition, usual class: inhibitors. 1.2% of 410,000 active. AID 588855, 2011; note: potency is the fitted concentration of half-maximal effect; % is set by controls: 0 for no effect and ±100 for the full control effect; nearly all actives have a fitted effect of over 65% in size
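HEPG2 CAGA-GFP, 1000 cells/well; 2 h settle, 37 C; cpd via pin tool; TGF-b 500 pg/mL final; 18 h, 37 C; GFP imaging ex488/em500-530; %Activity normalised to -TGF-b and +DMSO controls; CRC fit, curve class.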
An asterisk follows results filed as active; ! = not active in a repeat. The list is not random: actives were taken first. Their share in the collection is about 5.7%. Unless noted, calls come from the whole dose curve; as a rule, active = well fitted curve in the direction sought with a large enough effect; inconclusive = small, poorly fitted or top-dose-only effect, or another doubt; inactive = no such curve, though single readings can be large; an effect the other way counts as inactive or inconclusive.

How did Cc1nc([N+](=O)[O-])c(Sc2nc3ccccc3[nH]2)n1Cc1ccccc1 do in these assays?
ATXN viability: inconclusive; IL-1B inflam inh: -105.3*; ATXN2 expr inh: -5.3%; HepG2 viability: -31.7%; TGFb inhibitor: -50.3%

How did COCCn1c(CCC(=O)Nc2ccc(OC)c(OC)c2)nc2cccnc21 do in these assays?
ATXN viability: inactive; ATXN2 expr inh: 3.4%; HepG2 viability: 0.9%; TGFb inhibitor: 9.5%

Results for CC(=O)N(Cc1cccnc1)c1cccc(-c2nc3ccccc3s2)c1 ?
ATXN viability: inactive; IL-1B inflam inh: -61.7*; ATXN2 expr inh: -29.5%; HepG2 viability: -4.9%; TGFb inhibitor: -23.4%

Results for COc1ccc(C(C)=O)cc1Cn1nc(C)c([N+](=O)[O-])c1C ?
ATXN viability: inactive; IL-1B inflam inh: -12.9; ATXN2 expr inh: -8.4%; HepG2 viability: -4.5%; TGFb inhibitor: -7.3%

What do the screens show for `CC(NC(=O)c1ccco1)C(c1cccs1)N1CCN(c2ccc(F)cc2)CC1` (stereo unspecified)?
ATXN viability: inactive; IL-1B inflam inh: -72.3*; ATXN2 expr inh: -4.3%; HepG2 viability: -9.0%; TGFb inhibitor: -17.8%

How did CC(C)c1ccccc1NC(=O)Nc1nc(C(N)Cc2ccc(C(F)(F)F)cc2)cs1 (stereo unspecified) do in these assays?
IL-1B inflam inh: -18.3; ATXN2 expr inh: inconclusive; HepG2 viability: 8.91µM*; TGFb inhibitor: 11.2µM*

What do the screens show for `CC(C)CNC(=O)COC(=O)c1c2c(nc3ccccc13)/C(=C\c1cccs1)CC2`?
IL-1B inflam inh: -4.6; ATXN2 expr inh: 20.6%; HepG2 viability: -31.1%; TGFb inhibitor: -12.6%

How did O=C(N/N=C/c1c(F)c(F)c(F)c(F)c1F)c1ccc(Cn2cc(Br)cn2)o1 do in these assays?
ATXN viability: inactive; IL-1B inflam inh: -97.8*; ATXN2 expr inh: inconclusive; HepG2 viability: -16.9%; TGFb inhibitor: -4.0%

What do the screens show for `Cc1ccc(NC(=O)c2cccc3c(=O)c4c([nH]c23)CCCC4)c(C)c1`?
ATXN viability: inactive; ATXN2 expr inh: 172.5%; HepG2 viability: 8.7%; TGFb inhibitor: -3.7%

Results for CCN(CC)S(=O)(=O)c1ccc2c(c1)c(=O)c(C(=O)N1CCN(c3ccc(OC)cc3)CC1)cn2C ?
ATXN viability: inactive; ATXN2 expr inh: -13.3%; HepG2 viability: -20.0%; TGFb inhibitor: inconclusive

Results for CCn1c(=O)cc(SCC(=O)N2CCN(C(=O)c3ccco3)CC2)c2ccccc21 ?
ATXN viability: inactive; IL-1B inflam inh: -51.5*; ATXN2 expr inh: 90.7%; HepG2 viability: -30.0%; TGFb inhibitor: 6.8%

How did CC(C)(C)c1ccc(O)c(O)c1 do in these assays?
ATXN viability: 70.8µM*!; IL-1B inflam inh: -81.0*; ATXN2 expr inh: 39.8µM*!; HepG2 viability: -30.7%; TGFb inhibitor: -2.7%

How did COc1ccc(NC(=O)/C(C#N)=C/C=C/c2ccco2)cc1 do in these assays?
ATXN viability: inconclusive; IL-1B inflam inh: -67.0*; ATXN2 expr inh: -24.7%; HepG2 viability: -53.5%; TGFb inhibitor: inconclusive

Results for CC(=O)c1ccc(NC(=O)c2ccc(C)c(Br)c2)cc1 ?
ATXN viability: inactive; IL-1B inflam inh: -57.6*; ATXN2 expr inh: 88.2%; HepG2 viability: 7.7%; TGFb inhibitor: 0.5%

How did CC(c1ccco1)N(C(=O)c1ccccc1NS(=O)(=O)c1ccc(Cl)c([N+](=O)[O-])c1)c1ccccn1 (stereo unspecified) do in these assays?
ATXN viability: inactive; IL-1B inflam inh: -85.6*; ATXN2 expr inh: -15.9%; HepG2 viability: -53.6%; TGFb inhibitor: -11.2%

How did FC(F)(F)c1nc2nc(Cl)c(Cl)nc2[nH]1 do in these assays?
ATXN viability: inconclusive; IL-1B inflam inh: 31.0; HepG2 viability: -3.5%; TGFb inhibitor: -11.3%

What do the screens show for `COc1cc(=O)n2c(c1C(=O)NC(C)c1ccco1)CCN(Cc1ccccc1Cl)CC2` (stereo unspecified)?
ATXN viability: inactive

Results for COc1ccccc1-c1ccnc(-n2ncc(C(=O)N[C@H]3CCCCNC3=O)c2C2CC2)n1 ?
ATXN viability: inactive

What do the screens show for `Cc1ccc(C(c2nnnn2Cc2ccccc2)N2CCN(Cc3ccncc3)CC2)cc1` (stereo unspecified)?
HepG2 viability: 0.9%; TGFb inhibitor: -4.1%

Results for O=C(Nc1cccc(Cl)c1)c1ccc2c(c1)CCN2S(=O)(=O)c1ccccc1 ?
ATXN viability: inconclusive; ATXN2 expr inh: -11.3%; HepG2 viability: -13.7%; TGFb inhibitor: -8.7%

How did CCCCN(CCCC)S(=O)(=O)c1ccc(C(=O)Nc2sc3c(c2C(N)=O)CCN(CC)C3)cc1 do in these assays?
ATXN2 expr inh: -30.8%; HepG2 viability: -38.0%; TGFb inhibitor: 48.2%

Results for CC(C)(C)C(=O)NC(=S)NNC(=O)c1ccc(-c2ccccc2)cc1 ?
ATXN viability: inconclusive; IL-1B inflam inh: 141.9; HepG2 viability: -51.5%; TGFb inhibitor: 10µM*

Results for Cc1ccc(S(=O)(=O)NCc2c(-c3ccccc3)noc2C)cc1 ?
IL-1B inflam inh: 14.6; ATXN2 expr inh: -13.7%; HepG2 viability: 0.1%; TGFb inhibitor: 21.3%

How did CCc1ccc(/C=C2/SC(=S)N(CCC(=O)NCCCN3CCOCC3)C2=O)cc1 do in these assays?
ATXN viability: inconclusive; IL-1B inflam inh: -29.5; ATXN2 expr inh: 73.3%; HepG2 viability: -30.5%; TGFb inhibitor: -21.7%

Results for O=C1CC[C@@H](O)CCN1CC[C@H](Sc1ccccc1)c1ccccc1 ?
ATXN viability: inactive; IL-1B inflam inh: 4.6; ATXN2 expr inh: -4.8%; HepG2 viability: -10.1%; TGFb inhibitor: 1.5%

Results for CN(C)Cc1nc2ccccc2c(=O)n1Cc1nc(-c2cccc([N+](=O)[O-])c2)cs1 ?
ATXN viability: inactive; IL-1B inflam inh: -18.6; ATXN2 expr inh: inconclusive; HepG2 viability: -2.9%; TGFb inhibitor: -15.9%

What do the screens show for `Cc1cc(C)c(OCC(=O)Nc2cccc(-c3nc4ncccc4o3)c2)c(Br)c1`?
ATXN viability: inactive; ATXN2 expr inh: 12.4%; HepG2 viability: -2.4%; TGFb inhibitor: 15.3%

Results for Cc1ccnc(N2C(=O)c3cccc4c([N+](=O)[O-])ccc(c34)C2=O)c1 ?
IL-1B inflam inh: -100.8*; ATXN2 expr inh: inconclusive; HepG2 viability: -109.3%; TGFb inhibitor: inconclusive
